High-throughput results deposited in PubChem by National Center for Advancing Translational Sciences (NCATS).
Sampled rows, rich in hits. Any-hit rate of the full collection: about 6%.
15-hLO inh: 15-hLO (ALOX15) enzyme inhibition. Potency, µM (series often up to 57.1 µM), for inactives: at the highest dose activity change, negative = inhibition, actives largely listed as inhibitors. purified 15hLO-1, xylenol orange hydroperoxide absorbance. AID 887. 74,000 compounds, 1.4% hits; further: nearly all actives have a fitted effect of over 55% in size
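Readout: Fe(III)-xylenol orange absorbance, 573-to-405 nm ratio as reaction progress. Enzyme 40 nM purified human 15hLO-1, substrate 50 uM arachidonic acid, 6 min RT after 15 min compound preincubation; Hepes pH 7.5 buffer with Triton X-100.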
FLuc inh: firefly luciferase inhibition. P08659. purified firefly luciferase, luminescence, 8 min. Potency, µM (titrated, usually from 57.1 µM), for the others: at the highest dose activity change, negative = inhibition, hits mostly inhibitors. 72,000 compounds, 2.2% hits. AID 411; further: nearly all actives have a fitted effect of over 40% in size
Target sequence (P08659 whole entry, looked up): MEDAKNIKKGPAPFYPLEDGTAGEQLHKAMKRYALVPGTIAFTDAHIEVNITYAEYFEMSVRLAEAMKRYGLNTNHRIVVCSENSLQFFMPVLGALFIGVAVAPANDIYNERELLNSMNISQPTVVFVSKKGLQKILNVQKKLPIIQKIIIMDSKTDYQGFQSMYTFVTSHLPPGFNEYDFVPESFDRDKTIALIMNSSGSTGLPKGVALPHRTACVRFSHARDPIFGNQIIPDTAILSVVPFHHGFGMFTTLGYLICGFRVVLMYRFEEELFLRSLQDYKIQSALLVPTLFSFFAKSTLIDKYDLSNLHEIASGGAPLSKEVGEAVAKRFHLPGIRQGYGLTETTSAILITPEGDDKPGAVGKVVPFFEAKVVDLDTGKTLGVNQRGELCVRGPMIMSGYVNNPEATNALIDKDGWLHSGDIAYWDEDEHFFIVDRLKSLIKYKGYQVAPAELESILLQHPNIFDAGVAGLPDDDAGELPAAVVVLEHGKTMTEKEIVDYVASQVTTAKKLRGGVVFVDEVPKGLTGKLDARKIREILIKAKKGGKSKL
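Here, luciferase activity is measured as luminescence following an 8 min room-temperature reaction at 10 uM ATP, pH 7.2. Every library sample is titrated.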
Pol III holo inh: DNA polymerase III holoenzyme inhibition; 71,000 compounds, 0.25% hits; Potency, µM (series often up to 57.1 µM), inactives show at the top dose activity change, negative = inhibition; AID 603; reconstituted DNA polymerase III holoenzyme replication, biochemical
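Reconstituted *E. coli* holoenzyme (0.35 nM Pol III, 1 nM beta, 154 nM SSB, 2 nM primase) was preincubated with compound for 15 min at RT. Synthesis on 1.4 nM ssM13Gori ran 35 min, then was stopped with PicoGreen/EDTA and read as dsDNA fluorescence.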
ERK AVP block: inhibitors of vasopressin-stimulated ERK signaling pathway; Potency, µM (titrated, usually from 57.5 µM), for inactives: at the highest dose activity, negative = inhibition, most hits filed as inhibitors; HEK293-V1b, vasopressin-stimulated pERK AlphaScreen; 72,000 compounds, 0.99% hits; AID 995; further: nearly all actives have a fitted effect of over 55% in size
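HEK293 cells stably expressing V1b receptor, seeded overnight in 1% FBS, were treated with compounds for 30 min at 37C, then stimulated 5 min with 25 nM vasopressin; phospho-ERK read by AlphaScreen SureFire after lysis.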
PK Bst: modulators of Bacillus stearothermophilus pyruvate kinase | purified pyruvate kinase, luminescence ATP production; ribose 5-phosphate activator present at AC10 | AID 361 | Potency, µM | 51,000 compounds, 1.2% hits; in the data active means potency below about 11 µM; inconclusive means mostly about 12 µM to 25 µM;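 the screen sought inhibitors and activators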;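 further: scaled between full activation by ribose 5 phosphate and full inhibition by luteolin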
Tau fil binding: tau filament binding; P10636; 71,000 compounds, 2% hits; AID 596; recombinant tau filaments, thioflavin S fluorescence, 15 h; filaments grown with octadecylsulfate alongside compound; Potency, µM (highest dose often 57.1 µM), for inactives: top-dose activity change, negative = inhibition;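 further: actives lower thioflavin S fluorescence by blocking filaments or displacing dye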
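His-tagged recombinant human tau (exons 2, 3 and 10 included), 1 uM, was induced to fibrillize by 30 uM sodium octadecylsulfate with compound present. After 15 h at 37 C, thioflavine S fluorescence (ex 450, em 510 nm) was read.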
Numbers without * were called inactive; i = inactive; ? = inconclusive; . = not tested or not shown; ! = not active in a repeat; [ ] = another dose, or the depositor's remark. Unless noted, the call rests on the fitted dose curve; in most records, active means well fitted curve in the direction sought with a large enough effect; inconclusive means small, poorly fitted or top-dose-only effect, or another doubt; inactive means no such curve, though single readings can be large; an effect the other way counts as inactive or inconclusive. Unless noted, on the % scale 0 is the no-effect control and ±100 the full control effect; potency means the concentration at half of the fitted maximal effect.

SMILES | 15-hLO inh | FLuc inh | Pol III holo inh | ERK AVP block | PK Bst | Tau fil binding
CC1(C)C(=O)C(c2ccccc2)=C2CN3C(=O)N(CCc4ccccc4)C(=O)C3(Cc3ccccc3)C=C21 (configuration not stated) | . | . | -5% | 8% | . | 0%
c1cnc(N2CCN(c3ncnc4c3oc3ccccc34)CC2)nc1 | 3% | -1% | -9% | -11% | >57 | 3%
N#Cc1c(N)nc(SCc2ccccc2)c(C#N)c1-c1ccco1 | ? | 1% | 1% | -13% | >57 | -11%
CCN1C(=O)[C@H]2[C@H]3[C@H](O)[C@H](O)C/C(=N/O[C@@H](C)c4cn([C@H](CO)Cc5ccccc5)nn4)[C@@H]3CC[C@@H]2C1=O | 0%[11.4 µM] | 1%[11.4 µM] | . | 8%[11.5 µM] | . | .
O=C(Nc1ccc2nc(-c3ccco3)c(-c3ccco3)nc2c1)N1CCCCCC1 | 5µM* | -14% | 16µM* | ? | >57 | 1.3µM*
CC(C)C[C@H](NC(=O)[C@@H](NC(=O)N[C@@H](Cc1ccccc1)C(=O)O)[C@H]1CCN=C(N)N1)C(=O)N[C@H](C=O)Cc1ccccc1 | . | 0%[11.4 µM] | -5% | . | . | ?
Cc1cc(NC(=O)CCCC(=O)Nc2ccc(F)cc2)no1 | -2% | 3% | -6% | 0% | >57 | 3%
Cc1ccc(C(=O)/C=C/Nc2cccc(O)c2)cc1 | . | 2.5µM* | . | . | 1.3* | .
Cc1ccc(C)c2[nH]c(=O)c(CN(Cc3ccc4c(c3)OCO4)Cc3nnnn3Cc3ccco3)cc12 | 25µM* | -2% | -22% | -15% | >57 | 14%
O=C(O)CCC(C(=O)O)n1c(O)c(C2=c3ccccc3=NC2=O)sc1=S (configuration not stated) | 10µM* | -17% | -5% | ? | . | -4%
C=CCn1c(C)cc(C(=O)CSc2nc3ccccc3o2)c1C | -11% | 16µM* | -2% | -27% | i | 8%
CCOC(=O)c1ccc(NC(=O)c2cccc(S(=O)(=O)N3CCOCC3)c2)cc1 | -19% | -7% | -2% | 5µM* | . | -8%
NC1=CC(=O)c2cccc3cccc1c23 | 5µM* | -10% | -6% | 36% | i | 62%
CNc1nc(N2CCc3ccccc32)ncc1F | ? | 16µM* | -3% | ? | i | -7%
c1ccc(-c2csc(-c3nc4ccccc4[nH]3)n2)cc1 | 7.9µM* | . | . | 1.3µM* | . | .
COc1ccc(-c2nc3cnc(N4CCN(C)CC4)nc3n(Cc3ccc(F)cc3)c2=O)cc1 | 6% | 0%[11.4 µM] | -13% | 19% | . | 88%
COc1ccccc1-c1nc(C#N)c(N2CCc3ccccc3C2)o1 | -19% | -2% | 3% | 20µM* | ? | 180%
O=C1C[C@@H](O)[C@@H](O)[C@H]2[C@@H]3C(=O)N(c4cccc(Oc5ccccc5)c4)C(=O)[C@@H]3CC[C@H]12 | 2%[11.4 µM] | 0%[11.4 µM] | . | -3%[11.5 µM] | . | .
CN(C)c1ccc(C(=S)N2CCN(c3ccccc3)CC2)cc1 | -1% | -5% | 11% | ? | >57 | -3%
Cc1ccc(-c2cc(C(=O)Nc3cccnc3)c3ccccc3n2)o1 | -24% | 7.9µM* | -11% | -20% | . | -20%
Cc1cccc(NC(=O)c2ccccc2C(=O)O)c1 | 5% | 0% | -4% | -14% | . | -8%
N#CC1=C(N)Oc2n[nH]c(-c3cccs3)c2C1c1cccnc1 (configuration not stated) | -22% | -2% | -4% | 14% | >57 | 2%
N#Cc1c(N)nc(SCC(=O)OCc2ccccc2)c(C#N)c1-c1ccco1 | 16µM* | -1% | -7% | -9% | >57 | 3%
Nc1ccc(N2C(=O)c3ccccc3C2=O)c(Cl)c1 | -2% | -2% | -4% | 0% | . | 6%
O=C1c2ccccc2C(=O)N1CCc1nc2ccccc2c(=O)n1Cc1ccco1 | -2% | 0% | 2% | ? | . | ?
SMILES | 15-hLO inh | FLuc inh | Pol III holo inh | ERK AVP block | PK Bst | Tau fil binding
CC(C)NC(=O)Nc1cccs1 | -23% | . | . | . | . | .
CCOC(=O)[C@]1(C(NC(=O)OC)c2ccccc2)CCCC1=O (some centres not stated) | -13%[11.4 µM] | . | . | 11%[11.5 µM] | . | .
CCN(CC)c1nc2ccccc2nc1C(C#N)C(=O)NCCCOC (configuration not stated) | -18% | 3% | -9% | -20% | >57 | 7.9µM*
CC(=O)OCC1OC(C#CC2=CCCCC2)C=CC1OC(C)=O (configuration not stated) | -2%[11.4 µM] | . | . | 25%[11.5 µM] | . | .
CN1CCc2c(sc3c2C(=O)NC(c2ccccn2)N3)C1 (configuration not stated) | 14% | -2% | -1% | -21% | i | i
Clc1ccc(-n2ncc3c(NCc4ccco4)ncnc32)cc1 | . | 4µM* | . | . | 7.6* | .
Cc1ccccc1-c1noc(-c2ccc(O)cc2)n1 | -25%[11.4 µM] | 20µM* | 0%[11.4 µM] | 2% | . | ?
CCCCCCCCCCCCCCCCCCOC[C@@H](COP(=O)([O-])OCC[N+](C)(C)C)OC | 12% | -3% | -1% | 10% | . | -1%
Cc1nc(NC(=O)c2ccccc2)sc1-c1csc(N)n1 | -28% | 16µM* | 0% | 10% | i | -6%
CO[C@H]1COC(=O)[C@@H](C)COC(=O)[C@H](C)NC(=O)C/C=C\[C@H]1C | 7%[11.4 µM] | 0%[11.4 µM] | . | 10%[11.5 µM] | . | .
CCOC(=O)CNc1ccc2c(c1)OCO2 | 2µM* | -3% | -6% | ? | >57 | 55%
Cc1nc(-c2coc3cc(OCC(=O)O)ccc3c2=O)cs1 | . | 4µM* | . | . | 9.6* | .
COc1ccc(OC)c(NC(=O)C2CCCN(S(=O)(=O)c3c(C)noc3C)C2)c1 (configuration not stated) | -5% | 1% | 0% | 15% | >57 | 25µM*
Cc1ccc2[nH]c(=O)c(-c3nc4cc(C)ccn4c3NCc3ccco3)cc2c1 | 11% | 1% | 5% | -12% | >57 | 16µM*
COC(=O)c1cc(Cc2ccc(N)c(C(=O)OC)c2)ccc1N | 25µM* | -1% | -1% | -25% | . | ?
O=S(=O)(/C=C/c1ccccc1)Nc1ccc(N2CCOCC2)cc1 | ? | -1% | 6% | -7% | . | 25µM*
O=C(COC(=O)C1CCC1)NCc1ccccc1Cl | 4% | 16µM* | -2% | 12% | >57 | 3%
CCOc1ccccc1N1CCN(S(=O)(=O)c2ccc3c4c(cccc24)C(=O)N3)CC1 | -24% | 1% | -13% | -18% | >57 | 16µM*
O=C(Nc1cccc(-c2nc3cccnc3s2)c1)c1ccco1 | -3% | 20µM* | -5% | 16% | ? | 13%
O=C(Nc1nccs1)C1CCCN1S(=O)(=O)c1ccc(Cl)cc1 (configuration not stated) | 5% | 2% | -5% | -7% | 10* | 2%
N=c1n(CCN2CCOCC2)c2ccccc2n1CC(=O)c1ccc(Cl)c(Cl)c1 | -12% | 2% | -5% | ? | 3.1* | 151%
Cc1ccc(NC(=O)COC(=O)c2ccc3c(c2)NC(=O)C2CCCN32)cc1 (configuration not stated) | -7% | 2% | -4% | 3% | >57 | 87%
COc1cc2c(C#N)c(N3CCOCC3)nc(N)c2c(N)n1 | -1% | ? | -6% | -8% | . | 4%
Cc1ccc2cc(CN(CCN3CCOCC3)Cc3nnnn3Cc3ccco3)c(=O)[nH]c2c1C | -11% | 0% | -2% | -20% | >57 | 26%
c1ccc2nc3c(nc2c1)[nH]c1ccccc13 | -20% | 16µM* | -7% | 40% | 4.1* | 21%
